The source of these data is PubChem BioAssay (NCATS).

SMILES strings stand for the structures. Inconclusive results are not listed. Activity calls are given as the source filed them. The call rests on the fitted dose curve; in most records, active means well fitted cell-killing curve with a large enough effect; inconclusive means small, poorly fitted or top-dose-only effect; inactive means no such curve, though single readings can be large or run the other way.
Potency means the concentration at half of the fitted maximal effect.

The assay can be described thus: qHTS of pediatric cancer cell lines to identify multiple opportunities for drug repurposing: Primary screen for OHS-50 cells (AID 1347103). Further: nearly all actives have a fitted effect of over 40% in size. Particulars: OHS-50 osteosarcoma viability, CellTiter-Glo luminescence, 48 h; series mostly up to 57.3 µM; activity change, negative = cytotoxic: at the top concentration. The source says:
Drug repurposing or repositioning has been offered as a strategy for drug development in oncology programs. This approach has special potential for childhood cancers and other rare or orphan diseases, where the expected return on new drug development has been a disincentive to pharmaceuticals.
In this project we exploit the poly-pharmacology of drugs to discover new indications via phenotypic screening of a panel of 19 well-characterized cell lines derived from solid tumors seen in children and adolescents. The goal is to identify approved drugs with previously unrecognized anticancer properties that has the potential to reveal new mechanisms and biological processes involved in carcinogenesis or drug resistance. We employed a titration-based paradigm (quantitative high-throughput screening or qHTS), where all compounds were tested at multiple concentrations for their effect on cell viability. Concentration-response curves (CRCs) were derived directly from the primary screen, and both potency and efficacy values were used to identify compounds with robust bioactivity profiles. We screened the NIH Chemical Genomics Center (NCGC) Pharmaceutical Collection (NPC) and Mechanism Interrogation Plate (MIPE) small molecule collections of approved and investigational compounds against these cell lines; and measured metabolically active cells after 48 hours of compound treatment as a proxy for cell viability.
Assay Submitter: Nathalia J. Martinez, National Center for Advancing Translational Sciences, National Institutes of Health, Rockville, MD, USA; email: natalia.martinez@nih.gov
[1] Shen, M et al. Quantitative high-throughput phenotypic screening of pediatric cancer cell lines identifies multiple opportunities for drug repurposing. Oncotarget 2017 Dec 19;9(4):4758-4772. PMID 29435139.
The cells were obtained from University of North Carolina (UNC), Pediatric Preclinical Testing Program (PPT), and Coriell Institute (CI).
qHTS cell viability assay:
Cells were assayed in growth media at a density of 500-1,000 cells/well. Five microliters of cells were dispensed into 1,536-well, white, solid-bottom, TC-treated plates (Greiner Bio One) using a multidrop dispenser and incubated at 37 degrees C, 5% CO2, under a humidified atmosphere for 5 hours. Twenty-three nanoliters of compounds and controls (neutral control DMSO or positive control bortezomib at final concentration of 2.3 µM) were subsequently transferred by Kalypsys pintool. For primary screens, the MIPE collection was tested at 11-point dilutions (final concentrations range from 0.78 nM to 46 µM) and the NPC collection at 8-point dilutions (final concentrations range from 0.59 nM to 46 µM). Compounds tested in follow-up screens were assayed at 11-point dilutions. Cells were incubated for 48 hours, followed by addition of 3 µL of CellTiter-Glo (Promega). After a 15 min incubation at room temperature, samples were analyzed for luminescence intensity using a ViewLux High-throughput CCD imager equipped with clear filters.
Consider `CC(=O)Oc1ccc(C)cc1`, for which the “activity change, negative = cytotoxic” value is 11.1% (inactive).
On the same count and under the same terms, with `Cc1cn([C@H]2C[C@H](F)[C@@H](CO)O2)c(=O)[nH]c1=O` the figure was 13.6% (inactive); with `Cc1cccc(C)c1NC(=O)c1ccccc1C(=O)O`, 13.6% (inactive).
On the same count and under the same terms, in the case of `O=c1[nH]c(=O)n([C@H]2C[C@H](O)[C@@H](CO)O2)cc1F` it was 30.3% (inactive).
In the case of `CC1(COc2ccc(CC3SC(=O)NC3=O)cc2)CCCCC1` (stereo not given), the Potency was 5.5 µM (active).
`CO[C@H]1C=CO[C@@]2(C)Oc3c(C)c(O)c4c(O)c(c(/C=N/N5CCN(C)CC5)c(O)c4c3C2=O)NC(=O)/C(C)=C\C=C[C@H](C)[C@H](O)[C@@H](C)[C@@H](O)[C@@H](C)[C@H](OC(C)=O)[C@@H]1C`: the “activity change, negative = cytotoxic” value was -11% (inactive).
Same read-out and setting: with `Cc1cccc(C)c1NC(=O)CN1CCCC1` the figure was 7.9% (inactive).
Still for that read-out and setting: with `N#CCC(=O)NN` the figure was 16.7% (inactive).
For the molecule `Oc1c(Cl)cc(Cl)c(Cl)c1Cc1c(O)c(Cl)cc(Cl)c1Cl`, the Potency is 6.17 µM (active).
As to `CC(C(=O)O)c1cccc(Oc2ccccc2)c1` (stereo not given), the “activity change, negative = cytotoxic” value is 6.49% (inactive).
Same read-out and setting: with `Nc1ccc(S(=O)(=O)NCc2ccccc2)cc1` the figure was -6.41% (inactive); with `CCOCCn1c(N2CCCN(C)CC2)nc2ccccc21`, -21.7% (inactive).
Still for that read-out and setting: with `CCC1NC(=O)c2cc(S(N)(=O)=O)c(Cl)cc2N1` (stereo not given) the figure was 8.83% (inactive); with `Nc1ccc(C(=O)NCC(=O)O)cc1`, -13.3% (inactive).
The same measure, in the same setting: with `CC(=O)Nc1ccc(CC(=O)O)cc1` the figure was -19.2% (inactive).
On to `CCc1nn(CCCN2CCN(c3cccc(Cl)c3)CC2)c(=O)n1CCOc1ccccc1`, for which the Potency was 24.6 µM (active).
With `C/C=C/C=N/NC(=O)c1ccncc1`, the “activity change, negative = cytotoxic” value is 10% (inactive).
With `Cn1c(=O)c2[nH]c(Br)nc2n(C)c1=O`, the “activity change, negative = cytotoxic” value is -21.8% (inactive).
Still for that read-out and setting: with `CCCCNC(=O)NS(=O)(=O)c1ccc(N)cc1` the figure was 15.1% (inactive).
In the case of `C[C@@]12C(=O)OC(=O)[C@]1(C)C1CCC2O1`, the Potency is 1.74 µM (active).
With `CC(C)(C)NC[C@H](O)COc1cccc2c1CCCC2=O`, the “activity change, negative = cytotoxic” value is -18.2% (inactive).
As for `CNCCCCOc1ccccc1Cc1ccccc1`, the Potency is 17.4 µM (active).
Take `CN1CCN(c2cc3c(cc2F)c(=O)c(C(=O)O)cn3-c2ccc(F)cc2)CC1`: the “activity change, negative = cytotoxic” value was 125% (inactive).
For `Oc1ccccc1C=NCc1ccccc1`, the “activity change, negative = cytotoxic” value is 10.2% (inactive).
Same read-out and setting: in the case of `O=C(O)CCNC(=O)c1ccccc1` it was 14% (inactive); in that of `CNCCc1ccccn1`, 11.6% (inactive); in that of `COc1cc(C)nc(-n2nc(C)cc2OC)n1`, 16.2% (inactive).
As to `FC1(F)C(F)(F)C(F)(F)C2(F)C(F)(F)C(F)(F)C(F)(F)C(F)(F)C2(F)C1(F)F` (stereo not given), the “activity change, negative = cytotoxic” value is 6.8% (inactive).
With `CN(C)CCOC(c1ccc(Cl)cc1)c1ccccn1` (stereo not given), the “activity change, negative = cytotoxic” value is -17.5% (inactive).
Same read-out and setting: in the case of `COc1ccc(/C=N/NC(=O)c2ccncc2)cc1OC` it was 6.45% (inactive).
In the case of `NCCNc1cccc2ccccc12`, the “activity change, negative = cytotoxic” value is -26.7% (inactive).
On the same count and under the same terms, with `C/C=C/c1ccc(O)c(OC)c1` the figure was 1.94% (inactive); with `COc1cc([C@H]2Oc3cc([C@H]4Oc5cc(O)cc(O)c5C(=O)[C@@H]4O)ccc3O[C@@H]2CO)ccc1O`, 10.1% (inactive); with `CCNC(=O)NCc1cccc(Cl)c1`, -6% (inactive).
Still for that read-out and setting: in the case of `O=C(O)P(=O)(O)O` it was 13% (inactive).
Still for that read-out and setting: in the case of `CCOC(=O)[C@H](CCc1ccccc1)N[C@@H](C)C(=O)N1[C@H](C(=O)O)C[C@@H]2CCC[C@@H]21` it was -10.2% (inactive); in that of `CCOc1ccccc1OCCN[C@H](C)Cc1ccc(OC)c(S(N)(=O)=O)c1`, -12.6% (inactive); in that of `COc1cc(C(=O)N2CCCCCCC2)cc(OC)c1OC`, -8.58% (inactive).
In the case of `CC1=C(C(=O)O)N2C(=O)[C@@H](NC(=O)[C@H](N)c3ccccc3)[C@H]2SC1`, the “activity change, negative = cytotoxic” value is 19.1% (inactive).
Turning to `O=C(Nc1ccc([N+](=O)[O-])cc1)Nc1ccc([N+](=O)[O-])cc1`, the “activity change, negative = cytotoxic” value is -5.8% (inactive).
